The source holds several records for some structures; these can differ, active in one and inactive in another. Calls of active or inactive are those of the source. The calls were made as follows: active = hit-call score of the fitted dose curve at least 0.9, where 1 is the maximum; inactive = score below 0.9.
Key:
[1] = read-out: Decorin, DCN (gene 1634); assay: BSK_MyoF_Decorin: BioMAP Diversity Plus: MyoF Assay for Decorin Biomarker Activity (AID 2284265); conditions: primary human lung fibroblasts
Summary of the method: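 Compound is added to lung fibroblast cultures; cells incubate 24 h; decorin is then measured by ELISA; the response is analysed upward against DMSO controls.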

[2] = read-out: Matrix Metallopeptidase 1 (MMP1), MMP1 (gene 4312); assay: BSK_MyoF_MMP1: BioMAP Diversity Plus: MyoF Assay for Matrix Metallopeptidase 1 (MMP1) Biomarker Activity (AID 2284268); conditions: primary human lung fibroblasts
Summary of the method: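 Lung fibroblast cultures were dosed with test chemicals and, after 24 h, MMP1 levels were measured by ELISA; responses were referenced to DMSO and analysed for increases.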

[3] = read-out: TIMP metallopeptidase inhibitor 1 (TIMP1), TIMP1 (gene 7076); assay: BSK_MyoF_TIMP1: BioMAP Diversity Plus: MyoF Assay for TIMP metallopeptidase inhibitor 1 (TIMP1) Biomarker Activity (AID 2284269); conditions: primary human lung fibroblasts
Summary of the method: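 ELISA quantified TIMP-1 levels after 24 h dosing of primary human lung fibroblasts, with DMSO as baseline. Parallel SRB total protein staining (0.1% SRB after TCA fixation, 560 nm) flagged overt cytotoxicity.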

[4] = BSK_MyoF_SRB: Viability Assessment in the BioMAP Diversity Plus: MyoF Assay (AID 2284267); conditions: primary human lung fibroblasts;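 also: total protein by SRB absorbance in parallel cultures as cytotoxicity measure; cells assessed 24 h after compound addition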
Summary of the method: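 Lung fibroblast cultures, 24 h post-dose; fix 10% TCA, stain 0.1% SRB, read 560 nm. Signal = total protein as cytotoxicity measure; fitted relative to DMSO negative control.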

[5] = IUF_NPC2c_oligodendrocyte_migration_120hr: Leibniz Research Institute for Environmental Medicine (IUF) 120-hour Neural Progenitor Cell Migration Assay for Oligodendrocyte Migration (NPC2c) (AID 2284297)
Summary of the method: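 Read-out is the mean distance of O4-positive oligodendrocytes from the sphere core edge at 120 h, normalized to radial glia migration and fitted in the gain direction against DMSO. Spheres of primary human neural progenitors differentiated on laminin under continuous compound exposure.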

[6] = IUF_NPC2a_radial_glia_migration_120hr: Leibniz Research Institute for Environmental Medicine (IUF) 120-hour Neural Progenitor Cell Migration Assay for Radial Glia Migration (NPC2a) (AID 2284298)
Summary of the method: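 Readout: distance in um from sphere core edge to migration-area edge, derived from Hoechst nuclei density with a threshold-defined polynomial boundary. Spheres: hNPC, GW 16-19, 0.3 mm, on PDL/laminin; exposure 5 days; DMSO is baseline.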

[7] = IUF_NPC2a_radial_glia_migration_72hr: Leibniz Research Institute for Environmental Medicine (IUF) 72-hour Neural Progenitor Cell Migration Assay for Radial Glia Migration (NPC2a) (AID 2284299)
Summary of the method: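 Readout: mean of four manual brightfield measurements of radial glia migration distance (um) at 72 h. hNPC spheres (0.3 mm) exposed to 7 compound concentrations plus solvent control on PDL/laminin, 37C, 5% CO2; activity fitted relative to DMSO.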

[8] = IUF_NPC2b_neuronal_migration_120hr: Leibniz Research Institute for Environmental Medicine (IUF) 120-hour Neural Progenitor Cell Migration Assay for Neuron Migration (NPC2b) (AID 2284300)
Summary of the method: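 Read-out is mean distance from sphere edge to each TUBB3-positive neuron at 120 h, expressed relative to radial glia migration distance and to DMSO baseline. Single 0.3 mm human NPC spheres differentiated on laminin under continuous compound exposure.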

[9] = IUF_NPC3_neuronal_differentiation_120hr: Leibniz Research Institute for Environmental Medicine (IUF) 120-hour Neuronal Differentiation Assay (NPC3) (AID 2284301)
Summary of the method: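 Value is percent TUBB3-positive neurons among Hoechst-stained nuclei in the migration area, scored by trained CNN after 120 h differentiation. Primary hNPC spheres on poly-D-lysine/laminin, N2 medium, continuous dosing from day 0, half-refeed day 3; DMSO reference.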

[10] = read-out: Intercellular Adhesion Molecule 1 (ICAM1), ICAM1 (gene 3383); assay: BSK_BE3C_ICAM1: BioMAP Diversity Plus: BE3C Assay for Intercellular Adhesion Molecule 1 (ICAM1) Biomarker Activity (AID 2284278); conditions: primary human bronchial epithelial cells;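 also: cell-surface ICAM-1 protein level quantified by ELISA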
Summary of the method: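 ELISA read-out of ICAM-1 on human lung bronchial epithelial primary cells, 24 h post-dosing; positive-direction curve fit, DMSO = baseline. SRB total-protein staining of parallel cultures flagged overt cytotoxicity.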

[11] = read-out: Interferon-inducible T-cell alpha chemoattractant (ITAC), CXCL11 (gene 6373); assay: BSK_BE3C_ITAC: BioMAP Diversity Plus: BE3C Assay for Interferon-inducible T-cell alpha chemoattractant (ITAC) Biomarker Activity (AID 2284279); conditions: primary human bronchial epithelial cells
Summary of the method: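 ELISA for I-TAC in primary human bronchial epithelial cultures 24 h post-treatment, fitted relative to DMSO baseline in positive direction. Cytotoxicity checked in parallel cultures by sulforhodamine B protein staining.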

[12] = read-out: Interleukin-8 (IL8), CXCL8 (gene 3576); assay: BSK_BE3C_IL8: BioMAP Diversity Plus: BE3C Assay for Interleukin-8 (IL8) Biomarker Activity (AID 2284280); conditions: primary human bronchial epithelial cells
Summary of the method: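 Primary human bronchial epithelial cells (BE3C system) were exposed to test chemical for 24 h, and IL-8 levels were then measured by ELISA. Activity was fitted in the positive (gain-of-signal) direction against a DMSO negative-control baseline.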

[13] = read-out: Epidermal growth factor receptor (EGFR), EGFR (gene 1956); assay: BSK_BE3C_EGFR: BioMAP Diversity Plus: BE3C Assay for Epidermal growth factor receptor (EGFR) Biomarker Activity (AID 2284281); conditions: primary human bronchial epithelial cells
Summary of the method: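 Human primary bronchial epithelial cells were exposed to compound for 24 h, and cell-surface EGFR was then quantified by ELISA. Activity was fitted in the positive direction against the DMSO vehicle baseline.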

[14] = read-out: KRT18 (gene 3875); assay: BSK_BE3C_Keratin818: BioMAP Diversity Plus: BE3C Assay for Keratin 818 Biomarker Activity (AID 2284282); conditions: primary human bronchial epithelial cells
Summary of the method: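 ELISA read-out of Keratin 8/18 in BE3C human bronchial epithelial cultures, 24 h post-dosing; positive-direction fit vs DMSO baseline.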

[15] = read-out: Matrix Metallopeptidase 9 (MMP9), MMP9 (gene 4318); assay: BSK_BE3C_MMP9: BioMAP Diversity Plus: BE3C Assay for Matrix Metallopeptidase 9 (MMP9) Biomarker Activity (AID 2284283); conditions: primary human bronchial epithelial cells
Summary of the method: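 BE3C, human bronchial epithelial primary cells; 24 h post-dose; MMP-9 by ELISA; positive fit vs DMSO; SRB (0.1%, TCA-fixed, 560 nm) parallel cytotox.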

[16] = read-out: Plasminogen activator inhibitor-1 (PAI1), SERPINE1 (gene 5054); assay: BSK_CASM3C_PAI1: BioMAP Diversity Plus: CASM3C Assay for Plasminogen activator inhibitor-1 (PAI1) Biomarker Activity (AID 2284284); conditions: primary human coronary artery smooth muscle cells;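 also: PAI-1 protein level measured by ELISA 24 h after dosing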
[17] = read-out: Monocyte Chemoattractant Protein-1 (MCP1), CCL2 (gene 6347); assay: BSK_hDFCGF_MCP1: BioMAP Diversity Plus: hDFCGF Assay for Monocyte Chemoattractant Protein-1 (MCP1) Biomarker Activity (AID 2284285); conditions: primary human foreskin fibroblasts
Summary of the method: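 MCP-1 ELISA readout was taken 24 hours after dosing primary human dermal fibroblasts in the hDFCGF system, with DMSO as baseline. Parallel sulforhodamine B staining of total protein tracked overt cytotoxicity.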

[18] = read-out: Intercellular Adhesion Molecule 1 (ICAM1), ICAM1 (gene 3383); assay: BSK_hDFCGF_ICAM1: BioMAP Diversity Plus: hDFCGF Assay for Intercellular Adhesion Molecule 1 (ICAM1) Biomarker Activity (AID 2284287); conditions: primary human foreskin fibroblasts
Summary of the method: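 ICAM-1 ELISA readout 24 h after dosing, DMSO as baseline, in human dermal foreskin fibroblast cultures. Cytotoxicity checked in parallel wells by SRB staining (0.1% SRB, 10% TCA fixation, 560 nm).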

[19] = read-out: TIMP metallopeptidase inhibitor 2 (TIMP2), TIMP2 (gene 7077); assay: BSK_hDFCGF_TIMP2: BioMAP Diversity Plus: hDFCGF Assay for TIMP metallopeptidase inhibitor 2 (TIMP2) Biomarker Activity (AID 2284289); conditions: primary human foreskin fibroblasts
Summary of the method: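 Primary human foreskin fibroblasts in the hDFCGF system, dosed for 24 h; TIMP-2 level measured by ELISA, fitted in the positive direction against DMSO; cytotoxicity checked in parallel by sulforhodamine B total protein staining.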

[20] = read-out: Thrombomodulin, THBD (gene 7056); assay: BSK_LPS_Thrombomodulin: BioMAP Diversity Plus: LPS Assay for Thrombomodulin Biomarker Activity (AID 2284296)
Summary of the method: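 Thrombomodulin on the surface of LPS-activated endothelial/PBMC co-cultures was quantified by ELISA at 24 hours post-dosing, with DMSO as baseline. Parallel SRB total-protein staining flagged overt cytotoxicity.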

Measured: AC50

OC(Cc1ccccc1Cl)(Cn1cncn1)C1(Cl)CC1 (stereo unspecified)
inactive: [1] | [2] | [3]

NC(=O)CCl
inactive: [1] | [4] | [2] | [3]

Cc1cc(Cl)ccc1N
inactive: [1] | [2] | [3]

Cc1cc(C(C)(C)c2ccc(O)c(C)c2)ccc1O
active: [2] 15.7 µM
inactive: [1] | [3]

O=[N+]([O-])c1ccc(Nc2ccccc2)cc1
inactive: [1] | [4] | [2] | [3]

CCOP(=O)(OCC)SCCSCC
inactive: [1] | [4] | [2] | [3]

CC(C)=CC1C(C(=O)OCc2cccc(Oc3ccccc3)c2)C1(C)C (stereo unspecified)
inactive: [1] | [2] | [3]

O=[N+]([O-])c1cccc2ccccc12
inactive: [1] | [4] | [2] | [3]

CCOP(=S)(OCC)OP(=S)(OCC)OCC
inactive: [1] | [2] | [3]

CC1(C)[C@H](C(=O)O[C@H](C#N)c2cccc(Oc3ccccc3)c2)[C@@H]1/C=C(\Cl)C(F)(F)F
inactive: [1] | [2] | [3] | [5] | [6] | [7] | [8] | [9]
active: [2] 3.39 µM

c1ccc(-c2cccc(-c3ccccc3)c2)cc1
active: [4] 22.5 µM | [2] 8.44 µM
inactive: [1] | [3]

CC(C)(C)c1cc([N+](=O)[O-])cc(C(C)(C)C)c1O
inactive: [1] | [2] | [3]

O=S(=O)(C(Cl)(Cl)Cl)C(Cl)(Cl)Cl
active: [1] 3.37 µM | [2] 7.05 µM | [3] 2.93 µM

O=C1C=CC(=O)c2ccccc21
active: [1] 1.33 µM | [2] 10.1 µM | [3] 4.43 µM

CCOCn1c(-c2ccc(Cl)cc2)c(C#N)c(Br)c1C(F)(F)F
active: [6] 63.4 µM | [7] 36.6 µM | [8] 35.4 µM | [9] 5.42 µM
inactive: [5]

Cc1cccc(OP(=O)(Oc2cccc(C)c2)Oc2cccc(C)c2)c1
inactive: [1] | [2] | [3]

CNC(=O)CSP(=O)(OC)OC
inactive: [5] | [6] | [7] | [8] | [9]

O=C(Cc1ccccc1)OCCc1ccccc1
inactive: [10] | [11] | [12] | [13] | [14] | [15] | [16] | [17] | [18] | [19] | [20]

Nc1c(Oc2ccccc2)cc(O)c2c1C(=O)c1ccccc1C2=O
inactive: [1] | [2] | [3]

Cc1cc(Cl)ccc1OC(C)C(=O)O (stereo unspecified)
inactive: [1] | [2] | [3]

CC(C)[C@@H](Nc1ccc(C(F)(F)F)cc1Cl)C(=O)OC(C#N)c1cccc(Oc2ccccc2)c1 (stereo partly specified)
inactive: [5] | [6] | [7] | [8]
active: [9] 1.92 µM

CCN(CC)C(=O)C(Cl)=C(C)OP(=O)(OC)OC
inactive: [1] | [2] | [3]
